Compound activity (PubChem BioAssay)
Hits are enriched below; roughly 1.8% of the tested compounds scored in any of these assays.
Mito fusion act = inhibitors of mitochondrial division or activators of mitochondrial fusion; S. cerevisiae fusion-defective mutant growth rescue, CellTiterGlo 48 h; Potency, µM (series often up to 46.1 µM), without a hit: at the top dose growth rescue (activation), hits mostly activators; 320,000 compounds, 0.23% hits; AID 485298; also: potency is read from the fitted curve at half-maximal effect; % of control where 0% means no effect; nearly all actives have a fitted effect of over 45% in size
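Yeast fusion mutant, YPEG (non-fermentable carbon), compound, 48 h at 37C non-permissive; CellTiterGlo added, 10 min RT, luminescence read. Rescued growth = division inhibition.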
MBNL1-CUG inh = inhibitors of human MBNL1 binding to CUG repeat RNA; Q9NR56; TR-FRET MBNL1-His/biotin-(CUG)12 binding, 665/545 ratio; Potency, µM (doses to about 57.5 µM), without a hit: at the highest dose activity change, negative = inhibition, actives largely listed as inhibitors; 280,000 compounds, 0.036% hits; AID 2675; active = well fitted inhibition curve with a large enough effect in the signal ratio, with a control signal flat, not every such curve was filed as active; inconclusive = small, poorly fitted or top-dose-only effect, or effect the other way, or a change in a side signal; inactive = no such curve, though single readings can be large or run the other way; the % refers to the signal ratio; also: potency is read from the fitted curve at half-maximal effect; % is scaled to controls: 0 for no effect and ±100 for the full control effect
Target sequence (Q9NR56 whole entry, looked up): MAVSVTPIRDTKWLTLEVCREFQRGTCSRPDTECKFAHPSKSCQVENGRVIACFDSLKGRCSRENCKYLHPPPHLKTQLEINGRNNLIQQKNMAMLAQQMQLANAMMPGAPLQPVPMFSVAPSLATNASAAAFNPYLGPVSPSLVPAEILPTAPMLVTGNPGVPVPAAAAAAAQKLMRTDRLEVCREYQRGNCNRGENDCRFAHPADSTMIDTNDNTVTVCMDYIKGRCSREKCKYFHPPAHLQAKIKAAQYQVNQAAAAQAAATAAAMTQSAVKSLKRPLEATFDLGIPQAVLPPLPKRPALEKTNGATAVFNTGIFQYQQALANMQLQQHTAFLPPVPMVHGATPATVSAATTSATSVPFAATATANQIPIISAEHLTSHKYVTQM
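His-tagged MBNL1 binding to biotinylated (CUG)12 RNA was measured by TR-FRET using terbium anti-His antibody (0.055 ng/ul final) and streptavidin-XL665 (5 nM final). Compounds were titrated 92 nM to 58 uM; 60 min at room temperature.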
Glioma ERSR ind = ER stress response induction in glioma; 420,000 compounds, 0.02% hits; Potency, µM, for inactives: at the highest dose activation, most hits filed as activators; U87-MG GRP78 promoter luciferase reporter, 16 h; AID 602332; also: potency is read from the fitted curve at half-maximal effect; series mostly up to about 76 µM; % of control where 0% means no effect; nearly all actives have a fitted effect of over 35% in size
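ERSR induction read as luciferase luminescence (Bright-Glo, 10 min at room temperature) in stably transfected human U87-MG glioma cells exposed to compounds for 16 h, using GRP78 as sensor.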
TCR act = T cell receptor activation; primary human leukocytes, anti-CD3, IL-2 HTRF, 48 h; Potency, µM (doses to about 9.22 µM), inactives show at the highest dose activation of IL-2 secretion, hits mostly activators; 330,000 tested, under 10 active; also: % of control where 0% means no effect
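Primary human leukocytes were stimulated with a-CD3 beads plus compounds for 48 hr without co-stimulation; secreted IL-2 was quantified by HTRF using a-IL-2-K (europium cryptate) and a-IL-2-d2, excited at 320nm with acceptor emission read at 665nm.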
ClpP mod = qHTS Assay for Activators of ClpP | 340,000 compounds, 1.9% hits | ATP-dependent Clp protease proteolytic subunit (Bacillus subtilis (strain 168)), P80244 | purified B. subtilis ClpP, FRET peptide cleavage, 20 min | Potency, µM (doses to about 57.5 µM), for inactives: at the highest dose activity change, negative = active; active = well fitted falling curve with a large enough effect; inconclusive = small, poorly fitted or top-dose-only effect; inactive = no such curve, though single readings can be large or run the other way; also: potency is read from the fitted curve at half-maximal effect; the source files actives as falling curves though it sought activators and does not explain the sign; nearly all actives have a fitted effect of over 65% in size
Target sequence (P80244 whole entry, looked up): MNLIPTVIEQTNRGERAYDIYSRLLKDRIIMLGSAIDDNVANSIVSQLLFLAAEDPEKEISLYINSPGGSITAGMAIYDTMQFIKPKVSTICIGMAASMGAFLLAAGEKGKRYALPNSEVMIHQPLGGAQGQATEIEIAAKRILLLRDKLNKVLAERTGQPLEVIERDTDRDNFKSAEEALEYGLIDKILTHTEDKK
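Purified B. subtilis ClpP, 10 microg/mL final in Tris/HCl pH8 with KCl, BSA, glycerol and Tween-20, cleaved an Abz/nitrotyrosine-quenched decapeptide. Fluorescence (ex 320, em 430) was read at 0 and 20 min at room temperature. Delta was normalized to 5.8 microM ADEP and DMSO/no-enzyme controls.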
AT treatment = potential ataxia-telangiectasia treatment. AID 485349. Potency, µM (top dose mostly 57.5 µM), without a hit: at the highest dose activation, most hits filed as activators. 320,000 compounds, 0.19% hits. F2112 A-T fibroblasts, KAP-1 phosphorylation AlphaLISA; neocarzinostatin DNA damage 30 min before lysis; also: potency is read from the fitted curve at half-maximal effect; % of control where 0% means no effect; nearly all actives have a fitted effect of over 45% in size
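ATM-like activity read as KAP-1 phosphorylation via AlphaLISA donor/acceptor antibody pairs after lysis and 6 hr at 25C. Cells were ATM-null patient fibroblasts (F2112, hTERT), dosed 60 min, then exposed to the DSB inducer NCS for 30 min.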
The depositor's hits bear a star; ? = inconclusive; / = not tested or not shown; [ ] = dose if it differs, or a comment. Unless noted, calls follow the shape of the dose curve; as a rule, active = well fitted curve in the direction sought with a large enough effect; inconclusive = small, poorly fitted or top-dose-only effect, or another doubt; inactive = no such curve, though single readings can be large; an effect the other way counts as inactive or inconclusive.

SMILES | Mito fusion act | MBNL1-CUG inh | Glioma ERSR ind | TCR act | ClpP mod | AT treatment
COc1ccc(-c2cc(C(=O)N3CCCC3)c3ccccc3n2)cc1OC | -0.7% | 11.3% | -1.9% | -10.0% | -11.6% | -3.9%
COCCCNC(=S)Nc1cc2oc3ccccc3c2cc1OC | -4.2% | -2.5% | 2.3% | -44.5% | -23.9% | -1.3%
CC1=CC(c2ccccc2)n2nc(N3C(=O)c4ccccc4C3=O)nc2N1 (configuration not stated) | 0.8% | ? | -3.6% | -2.2% | 72.4% | -2.8%
CC(C)(C)c1cc(/C=C(\C#N)C(N)=S)cc(C(C)(C)C)c1O | -59.9% | / | -5.0% | / | / | /
CC(C(=O)N1CCCCC1)n1ncn2cccc2c1=O (configuration not stated) | -1.6% | ? | -0.6% | -3.0%[46.1 µM] | 28.2µM* | 2.8%
O=C(CN1C(=O)C(=O)N(CCC2=CCCCC2)C1=O)c1c[nH]c2ccccc12 | / | / | -2.3% | 2.3% | 11.2µM* | 0.4%
COc1ccccc1-c1ccnc(-n2ncc(C(=O)NC(C)(C)CO)c2C2CC2)n1 | / | / | 6.0% | / | / | /
Cc1cc(NCCN2CCOCC2)n2c(nc3ccccc32)c1C#N | -24.3% | 0.4% | -6.2% | -5.3% | 3.55µM* | 8.0%
Cc1nn(C)cc1C(C)NC(=O)c1cc(COc2c(F)cccc2F)on1 (configuration not stated) | -2.2% | -6.0% | -3.7% | 2.6% | -0.4% | 3.1%
Cc1ncc2c(c1CNC(=O)c1ccc3c(c1)OCO3)CCN(C(=O)c1cccc(-n3cccn3)c1)C2 | / | / | -3.7% | / | / | /
COc1cc2c(=O)n(Cc3ccccc3)c(=O)n(CC(=O)NCC3CCCO3)c2cc1OC (configuration not stated) | -4.0% | -0.2% | -1.1% | -1.4% | ? | -20.2%
Cc1cc(C)c2c(n1)sc1c(O)cc(=O)[nH]c12 | -0.7% | 9.6% | -1.6% | -1.4% | 31.6µM* | 1.5%
O=C1C2CCCCC2C(=O)N1c1ccc(S(=O)(=O)Nc2ncccn2)cc1 (configuration not stated) | 1.6% | -0.5% | -3.7% | 1.5% | 15.8µM* | 7.1%
COc1cc(/C=C2\SC(=S)N(C(C(=O)O)c3ccccc3)C2=O)cc(OC)c1OC (configuration not stated) | 7.2% | 9.7% | 31.6µM* | -1.9% | / | 36.5%
CC1(C)Cc2c(cnn2-c2ccccc2)-c2c1c1ccccc1n2CC(O)CCl (configuration not stated) | -8.5% | -6.9% | -2.6% | -0.5%[46.1 µM] | 22.4µM* | -1.5%
CCOc1cc(/C=C2\SC(=S)N(Nc3ccccc3)C2=O)ccc1O | -7.7% | ? | 5.1% | 14.8% | -1.9% | 1.8%
O=C(NCCc1c[nH]c2ccccc12)c1ccccc1 | -1.8% | -19.7% | 5.7% | / | 0.5% | -1.5%
O=C(NC1CCCc2ccccc21)c1cnn2c1NC(=C1CC1)C=C2C(F)F (configuration not stated) | / | / | / | / | 0.8% | /
COc1ccc(OC)c2c(=O)cc(C(=O)O)[nH]c12 | 0.4% | ? | -2.1% | 0.6% | 0.0% | 19.5%
FC(F)Oc1ccc(NC(=S)N2CCN(Cc3ccccc3)CC2)cc1 | -6.4% | -1.0% | 0.2% | -3.1% | 8.91µM* | 12.6%
COc1cc(-c2cnc3ccccc3c2)cc2c1OCCN(C(=O)CCC(=O)c1ccc(F)cc1)C2 | / | / | -1.5% | / | / | /
CC(=O)Nc1cccc(-c2cn3ccccc3n2)c1 | -0.8% | 3.1% | 7.3% | -3.0% | / | 4.8%
NC(=O)[C@@H]1CCCN1Cc1c(C(=O)N2CCN(C3CCCCC3)CC2)nc2ccccn12 | 0.7% | 2.4% | -3.6% | 0.5% | 17.8µM* | 19.3%
COc1ccc(Cn2c(SCc3ccc(C(=O)NCc4ccc(C)cc4)cc3)nc3cccnc32)cc1 | / | / | -6.6% | / | 31.6µM* | /
CC(=O)Nc1ccc(C2Nc3ccccc3C(=O)N2C2CCCCC2)cc1 (configuration not stated) | -1.8% | -4.1% | 7.7% | -4.5% | 28.2µM* | -6.4%
SMILES | Mito fusion act | MBNL1-CUG inh | Glioma ERSR ind | TCR act | ClpP mod | AT treatment
COc1ccc(C2=C(C)C(=O)N(Cc3ccc(C(=O)NCc4ccc(C)cc4)cc3)S2(=O)=O)cc1 | / | / | / | / | -15.5% | /
O=C(Nc1ccc2nc(SCC(=O)N3CCCc4ccccc43)sc2c1)c1cccc(Cl)c1 | / | / | -4.9% | / | 14.1µM* | /
CN(c1ccc(Cl)cc1)c1cc2c(c3c1ccn3C)C1CCC2C1 (configuration not stated) | / | / | -4.7% | / | -24.0% | /
CCN(CC)S(=O)(=O)c1ccc(C)c(NC(=O)COc2ccc3c(C)cc(=O)oc3c2)c1 | -2.7% | 8.8% | -3.3% | -3.8%[46.1 µM] | 25.1µM* | 3.0%
Cc1ccc2[nH]nc(C(=O)N3CCOc4ccc(CN5CCc6sccc6C5)cc4C3)c2c1 | / | / | -2.2% | / | / | /
CCOc1ccc(CN2CCNC(=O)C2CC(=O)NCc2csc(C)n2)cc1 (configuration not stated) | -1.3% | 8.7% | 1.5% | -1.3% | 28.2µM* | -0.4%
c1ccc(-c2nc(-n3nc4ccccc4n3)nc3ccccc23)cc1 | -9.0% | 7.1% | -4.1% | -2.9% | 35.5µM* | 5.4%
CCOC(=O)c1oc2cc(O)cc(C)c2c1C | / | / | 1.2% | -4.8% | 12.6µM* | /
COc1ccc2c(c1)CCc1cnc(-n3ncc(C(=O)N(C)CCc4ccccn4)c3C)nc1-2 | / | / | -0.6% | / | / | /
CCC1CN(CCNC(=O)c2cn3cc(C)ccc3n2)Cc2cc(OC)ccc2O1 (configuration not stated) | / | / | 3.1% | / | / | /
NCC1OC(O[C@H]2[C@H](O)[C@@H](OC3C(O)C(N)CC(N)C3OC3OC(CO)C(O)C(O)C3N)O[C@@H]2CO)C(N)C(O)C1O (some centres not stated) | -5.6% | / | -3.1% | / | / | /
CC1Cc2cc(S(=O)(=O)N3CCCC(C(=O)N4CCCCC4)C3)ccc2N1C(=O)C1CC1 (configuration not stated) | 0.316µM* | -1.9% | -4.8% | 11.0% | -0.3% | 0.2%
CCS(=O)(=O)NCCc1cc2ccc(C)cc2[nH]c1=O | 0.3% | -3.8% | -0.6% | 3.2% | 28.2µM* | 6.4%
COc1ccc(N2C(=O)CCC(C(=O)N3CCCCC3)C2c2ccc(F)cc2)cc1 (configuration not stated) | -0.7% | -2.1% | -0.7% | 1.9% | 12.6µM* | -1.6%
O=c1c2ccccc2nc2n1CCc1c-2[nH]c2ccccc12 | ? | / | ? | -1.9% | 3.7% | -3.8%
Cc1cccc(-n2c(SCC(=O)Nc3ncc(Cl)cc3Cl)nc3ccccc32)c1 | 22.4µM* | -4.6% | -4.2% | -7.9%[46.1 µM] | -5.2% | 6.3%
CC1(C)Cc2c(c(N3CCOCC3)nc3sc(C#N)c(N)c23)CS1 | 6.7% | 4.2% | -3.2% | -0.4% | 28.2µM* | /
COc1cc(OC)c2c(=O)cc(-c3ccccc3)oc2c1 | -1.0% | -1.0% | 2.2% | 3.2% | -22.0% | -15.5%
COC(=O)c1sc2cnccc2c1N | -4.9% | ? | -3.6% | -3.3% | 14.1µM* | /
COCCNc1nnc(SC(C)C(=O)Nc2ccc(-c3nc4ccc(C)cc4s3)cc2)s1 (configuration not stated) | 18.8% | 145.4% | -5.2% | -0.2%[46.1 µM] | 17.8µM* | 0.1%
